Screens as filed in PubChem BioAssay.
The sample as a whole holds a higher share of hits than the screen did.
Shiga inhibitor = Shiga toxin inhibition; Vero cells, Shiga toxin protein synthesis inhibition reporter; inhibition, % at 38.7 µM; 290,000 tested, 9.2% active; in the data active = inhibition mostly above about 28%, no sharp cut-off; inactive = mostly below about 43%
Tb PYK inh = blocks Trypanosoma brucei pyruvate kinase; Q57TT1; TbPYK enzyme, Kinase-Glo Plus ATP luminescence, 45 min; Potency, µM (top dose mostly 76.8 µM), actives largely listed as inhibitors; 410,000 tested, 0.12% active; active = well fitted curve in the direction sought with a large enough effect; an effect the other way counts as inactive or inconclusive; also: nearly all actives have a fitted effect of over 50% in size
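Quantitative HTS: titrated library compounds versus trypanosomal pyruvate kinase in TEA buffer (pH 7.2) containing KCl, MgCl2, BSA and Tween-20. Reactions were initiated with ADP, 130 uM final. Kinase-Glo Plus luminescence was read after 45 min at RT.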
LmPK inhibitor = LmPK (Leishmania mexicana) enzyme inhibition | 290,000 tested, 0.37% active | AID 1721 | Potency, µM (doses to about 57.5 µM), actives largely listed as inhibitors | purified LmPK, Kinase-Glo ATP luminescence, 1 h; active = well fitted curve in the direction sought with a large enough effect; an effect the other way counts as inactive or inconclusive
Target sequence (Q27686 whole entry, looked up): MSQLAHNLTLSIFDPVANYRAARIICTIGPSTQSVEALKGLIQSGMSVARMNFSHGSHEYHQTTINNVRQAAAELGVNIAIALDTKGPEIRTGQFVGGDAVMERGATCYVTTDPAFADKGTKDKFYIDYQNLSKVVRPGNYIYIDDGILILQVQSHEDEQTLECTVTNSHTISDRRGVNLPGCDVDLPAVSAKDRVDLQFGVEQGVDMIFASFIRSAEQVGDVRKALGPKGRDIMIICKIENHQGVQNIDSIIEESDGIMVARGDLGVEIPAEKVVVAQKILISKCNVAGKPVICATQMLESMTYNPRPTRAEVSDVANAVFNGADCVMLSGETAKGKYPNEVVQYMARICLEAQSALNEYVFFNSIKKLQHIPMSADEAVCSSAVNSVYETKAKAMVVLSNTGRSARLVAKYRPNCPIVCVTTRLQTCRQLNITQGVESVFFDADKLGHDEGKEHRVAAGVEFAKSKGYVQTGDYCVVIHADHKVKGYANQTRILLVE
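Pyruvate kinase activity monitored as ATP production (luciferase luminescence). Conditions: 0.1 nM enzyme, 0.5 mM PEP, 0.1 mM ADP, 1 h, RT; normalized against uninhibited and no-enzyme wells.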
SARS PLpro yeast = blocks SARS-CoV papain-like protease in a yeast assay; S. cerevisiae expressing SARS-CoV PLpro, growth rescue; Potency, µM (highest dose often 32.9 µM), usual class: activators; 330,000 tested, 0.19% active; AID 485353; also: nearly all actives have a fitted effect of over 55% in size
NS1 function inh = blocks influenza NS1 protein function | Potency, µM (series often up to 46.1 µM) | 270,000 tested, 0.4% active | AID 2326; also: actives are rising curves; nearly all actives have a fitted effect of over 50% in size
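Read-out: OD600 growth recovery of NS1-expressing budding yeast. Cells grown overnight at 30C in -URA glucose medium, washed, resuspended and diluted 1:100 in 2% galactose assay medium, pH 6.0. Same strain lacking NS1 served as positive control.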
CHX counter = counter-screen for Shiga toxin inhibitors: cycloheximide protein synthesis inhibition; cell reporter, cycloheximide protein synthesis inhibition counterscreen; max response, %; 300,000 tested, 12% active; AID 2314; in the data active = max response mostly above about 13%, no sharp cut-off; inactive = mostly below about 14%; also: read at 38.3 µM for the half of the compounds with a filed dose
Numbers stand for hits; n = inactive; u = inconclusive; x = no result given; + = active, no number; [ ] = dose if it differs, or a comment. Unless noted, calls follow the shape of the full dose curve.

SMILES	Shiga inhibitor	Tb PYK inh	LmPK inhibitor	SARS PLpro yeast	NS1 function inh	CHX counter
Cc1ccc(C)c(NC(=O)CCC(=O)N/N=C/c2ccc3c(c2)OCO3)c1	n	n	n	n	n	20
CN(C)S(=O)(=O)c1ccc(C(=O)OCC(=O)Nc2sc3c(c2C#N)CCCCC3)cc1	n	n	n	n	n	n
OCc1ccccc1-c1nc(NCC2CC2)nc2ccsc12	x	n	x	x	x	x
COc1ccc(NC(=O)c2cc(-c3ccc(C)cc3O)n[nH]2)c(OC)c1	n	n	n	n	n	n
CCn1nnnc1SCC(=O)Nc1ccc2c(c1)OCCO2	64.1	n	n	u	n	43.7
COc1ccc([C@]23Cc4ccccc4C(O2)c2c(c4ccc(OC)cc4oc2=O)O3)cc1	+	x	n[11.5 µM]	u	n	38
CN(Cc1nc(-c2cccc(Cl)c2)no1)C1CCOCC1	83.8	n	n	n	n	34.9
CCOc1ccc(NC(=O)CN2CCN(CC(=O)Nc3ccc(F)cc3)CC2)cc1	n	n	n	n	n	n
C=CCOc1ccc(/C=C/C(=O)OCC(=O)N2CCC(c3ccccc3)=N2)cc1	x	n	x	n	x	x
COc1ccc(CNC(=O)c2noc3c2CCCCC3)cc1	85	n	n	n	n	25
CC(=O)Nc1c(Cl)c(Cl)c2c(c1Cl)C(=O)c1cc(Cl)ccc1-2	x	n	x	x	x	x
O=C(N=Nc1c(O)[nH]c2ccc([N+](=O)[O-])cc12)c1ccccc1Cl	n	n	n	n	n	n
CCOC(=O)c1c(S(=O)(=O)N2CCCC(C(=O)NCc3ccc(Cl)cc3)C2)c(C)n(C)c1C (configuration not stated)	x	n	x	x	x	x
COc1ccc(CNC(=O)Cc2ccc(NC(=O)C3=C(C)OCCS3)cc2)cc1	56.3	n	n	n	n	19.4
O=C(NC1=NCCS1)c1cccc(OC(F)F)c1	76	n	n	n	x	36
Nc1ccccc1C(=O)Nc1cccc2ccccc12	35.8	n	n	n	n	35.3
CCOC(=O)C/C(=N\Nc1ncnc2ccccc12)c1ccccc1	86.7	n	n	n	n	35.2
N/C(=N\OC(=O)Cc1ccc(Cl)cc1)c1ccncc1	n	n	n	n	n	n
Cn1cccc1/C=N/n1c(-c2ccc(C(C)(C)C)cc2)n[nH]c1=S	n	u	20µM	n	n	n
O=[N+]([O-])c1ccc(-c2cnc[nH]2)cc1	52.7	n	n	n	n	26.2
Cc1ccc(-c2cc(-c3ccco3)c3c(N)c(C(=O)NN)oc3n2)cc1	n	n	n	n	u	n
Cc1ccc(Nc2nc(N3CCN(C)CC3)nc(N)c2[N+](=O)[O-])cc1C	n	x	n	n	n	n
CCCCN1C(=O)C(CC(=O)NC(c2ccccc2)c2ccccc2)CC(C(=O)N(C(C)C)C(C)C)=C1C (configuration not stated)	x	n	x	x	x	x
CSc1ccc(/C=N/n2c(C)nc3ccccc3c2=O)cc1	n	n	n	n	n	22.6
CCOc1cc(Cl)c(S(=O)(=O)NCCCn2ccnc2)cc1Cl	n	n	n	n	n	n
SMILES	Shiga inhibitor	Tb PYK inh	LmPK inhibitor	SARS PLpro yeast	NS1 function inh	CHX counter
COC(=O)c1ccc(COC(=O)CNS(=O)(=O)c2ccc(C)cc2)cc1	81	n	n	n	x	33
CCOC(=O)c1ccc(NC(=O)Cn2cc(C(=O)c3ccc(Cl)cc3)c(=O)c3ccc(C)nc32)cc1	x	n	x	x	x	x
CCC(CC)C(=O)NC1CC(=O)N(c2ccc3c(c2)OCCO3)C1 (configuration not stated)	x	n	x	x	x	x
CC(NC(=O)[C@@H](NC(=O)[C@@H]1Cc2ccccc2CN1)C(C)C)c1ccccc1 (some centres not stated)	n	n	n	n	n	n
CCc1ccccc1NC(=O)COc1ccc(N2CC(C(N)=O)CC2=O)cc1 (configuration not stated)	n	n	n	n	n	n
O=C(c1cc(COc2ccc3c(c2)CCCC3)on1)N1CCCC1	51	x	n	n	n	47
O=C(Nc1ccc(-c2nc3cccnc3s2)cc1)c1cccnc1Cl	57	n	n	n	n	66
Cc1oc2cc3oc(=O)c(CCC(=O)NCCCN4CCOCC4)c(C)c3cc2c1C	n	n	n	n	n	+
Cc1cc(C)nc(Oc2ccc(Br)cc2Br)n1	77.1	n	n	n	n	25.2
O=C(Nc1ccc(Cl)cc1)Nc1ccc(N2CCOCC2)cc1	30	n	n	n	n	19
